The results in this text go back to ChEMBL document CHEMBL2218924, “A broad activity screen in support of a chemogenomic map for kinase signalling research and drug discovery” (Biochem J, 2013).

Assay [1] has as its target T1, Serine/threonine-protein kinase 17A (Homo sapiens) (UniProt Q9UEE5).
T1 sequence (whole entry): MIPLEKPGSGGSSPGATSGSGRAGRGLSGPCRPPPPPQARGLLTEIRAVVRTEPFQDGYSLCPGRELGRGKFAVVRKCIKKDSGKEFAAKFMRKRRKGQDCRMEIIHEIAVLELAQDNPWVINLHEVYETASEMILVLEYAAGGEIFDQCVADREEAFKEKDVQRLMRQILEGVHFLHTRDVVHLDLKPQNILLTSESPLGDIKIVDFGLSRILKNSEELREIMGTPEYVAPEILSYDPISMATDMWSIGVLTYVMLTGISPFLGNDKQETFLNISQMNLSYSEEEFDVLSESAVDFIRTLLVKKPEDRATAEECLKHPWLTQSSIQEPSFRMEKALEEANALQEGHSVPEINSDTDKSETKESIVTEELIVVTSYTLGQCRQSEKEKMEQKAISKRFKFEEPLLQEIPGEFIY
Conditions: at 10 µM.

The target of assay [2] is T2, Dual specificity tyrosine-phosphorylation-regulated kinase 2 (Homo sapiens) (UniProt Q92630).
T2 sequence (whole entry): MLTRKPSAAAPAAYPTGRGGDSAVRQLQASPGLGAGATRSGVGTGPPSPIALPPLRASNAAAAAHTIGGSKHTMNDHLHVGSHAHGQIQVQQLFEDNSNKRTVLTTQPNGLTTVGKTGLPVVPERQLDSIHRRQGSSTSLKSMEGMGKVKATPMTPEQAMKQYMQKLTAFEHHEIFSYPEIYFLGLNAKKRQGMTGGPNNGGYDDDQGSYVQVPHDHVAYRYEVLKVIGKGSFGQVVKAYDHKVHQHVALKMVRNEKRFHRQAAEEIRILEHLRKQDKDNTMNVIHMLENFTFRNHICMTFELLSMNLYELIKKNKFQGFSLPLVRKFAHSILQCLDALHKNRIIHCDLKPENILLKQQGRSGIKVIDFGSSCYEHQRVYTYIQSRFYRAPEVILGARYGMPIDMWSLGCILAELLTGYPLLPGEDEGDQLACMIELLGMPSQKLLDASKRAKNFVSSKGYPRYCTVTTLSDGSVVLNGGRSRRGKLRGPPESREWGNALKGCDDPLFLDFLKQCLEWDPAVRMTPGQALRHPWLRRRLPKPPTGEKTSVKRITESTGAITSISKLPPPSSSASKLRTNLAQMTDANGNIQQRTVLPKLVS
Conditions: at 1 µM.

The target of assay [3] is T2, Dual specificity tyrosine-phosphorylation-regulated kinase 2 (Homo sapiens). Conditions: at 10 µM.
Assay [4] has as its target T3, Ephrin type-A receptor 1 (Homo sapiens) (UniProt P21709).
T3 sequence (whole entry): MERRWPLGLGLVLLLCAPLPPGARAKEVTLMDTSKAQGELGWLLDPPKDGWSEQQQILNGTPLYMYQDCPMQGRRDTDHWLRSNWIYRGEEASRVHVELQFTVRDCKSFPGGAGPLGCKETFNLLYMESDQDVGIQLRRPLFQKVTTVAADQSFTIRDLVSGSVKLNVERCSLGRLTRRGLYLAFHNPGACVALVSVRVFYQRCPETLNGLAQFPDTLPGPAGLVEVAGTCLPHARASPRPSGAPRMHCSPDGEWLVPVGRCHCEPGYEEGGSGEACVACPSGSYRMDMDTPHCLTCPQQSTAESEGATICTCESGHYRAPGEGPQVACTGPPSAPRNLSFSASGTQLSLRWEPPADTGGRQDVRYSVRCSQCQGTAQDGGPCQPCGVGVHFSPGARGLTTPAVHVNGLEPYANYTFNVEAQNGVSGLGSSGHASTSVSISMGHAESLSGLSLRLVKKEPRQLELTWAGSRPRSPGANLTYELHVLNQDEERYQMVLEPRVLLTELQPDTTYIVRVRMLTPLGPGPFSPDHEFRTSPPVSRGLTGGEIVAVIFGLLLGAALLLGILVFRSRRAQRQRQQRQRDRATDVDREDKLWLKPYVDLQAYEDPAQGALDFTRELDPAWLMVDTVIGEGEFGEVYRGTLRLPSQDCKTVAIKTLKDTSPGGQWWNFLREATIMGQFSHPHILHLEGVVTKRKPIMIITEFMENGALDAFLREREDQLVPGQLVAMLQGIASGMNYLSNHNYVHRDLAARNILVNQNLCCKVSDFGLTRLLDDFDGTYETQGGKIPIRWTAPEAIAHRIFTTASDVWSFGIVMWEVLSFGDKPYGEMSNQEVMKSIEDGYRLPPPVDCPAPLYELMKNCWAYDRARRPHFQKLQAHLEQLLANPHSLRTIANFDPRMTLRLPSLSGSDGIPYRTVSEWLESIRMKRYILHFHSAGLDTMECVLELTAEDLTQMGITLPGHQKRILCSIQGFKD
Conditions: at 1 µM.

Assay [5] addresses T3, Ephrin type-A receptor 1 (Homo sapiens). The settings on record: at 10 µM.
In assay [6] the target is Ephrin type-A receptor 2 (Homo sapiens) (UniProt P29317). Conditions: at 1 µM.
The target is the same in assay [7]. The settings on record: at 10 µM.
Assay [8] deals with T4, Ephrin type-A receptor 3 (Homo sapiens) (UniProt P29320).
T4 sequence (whole entry): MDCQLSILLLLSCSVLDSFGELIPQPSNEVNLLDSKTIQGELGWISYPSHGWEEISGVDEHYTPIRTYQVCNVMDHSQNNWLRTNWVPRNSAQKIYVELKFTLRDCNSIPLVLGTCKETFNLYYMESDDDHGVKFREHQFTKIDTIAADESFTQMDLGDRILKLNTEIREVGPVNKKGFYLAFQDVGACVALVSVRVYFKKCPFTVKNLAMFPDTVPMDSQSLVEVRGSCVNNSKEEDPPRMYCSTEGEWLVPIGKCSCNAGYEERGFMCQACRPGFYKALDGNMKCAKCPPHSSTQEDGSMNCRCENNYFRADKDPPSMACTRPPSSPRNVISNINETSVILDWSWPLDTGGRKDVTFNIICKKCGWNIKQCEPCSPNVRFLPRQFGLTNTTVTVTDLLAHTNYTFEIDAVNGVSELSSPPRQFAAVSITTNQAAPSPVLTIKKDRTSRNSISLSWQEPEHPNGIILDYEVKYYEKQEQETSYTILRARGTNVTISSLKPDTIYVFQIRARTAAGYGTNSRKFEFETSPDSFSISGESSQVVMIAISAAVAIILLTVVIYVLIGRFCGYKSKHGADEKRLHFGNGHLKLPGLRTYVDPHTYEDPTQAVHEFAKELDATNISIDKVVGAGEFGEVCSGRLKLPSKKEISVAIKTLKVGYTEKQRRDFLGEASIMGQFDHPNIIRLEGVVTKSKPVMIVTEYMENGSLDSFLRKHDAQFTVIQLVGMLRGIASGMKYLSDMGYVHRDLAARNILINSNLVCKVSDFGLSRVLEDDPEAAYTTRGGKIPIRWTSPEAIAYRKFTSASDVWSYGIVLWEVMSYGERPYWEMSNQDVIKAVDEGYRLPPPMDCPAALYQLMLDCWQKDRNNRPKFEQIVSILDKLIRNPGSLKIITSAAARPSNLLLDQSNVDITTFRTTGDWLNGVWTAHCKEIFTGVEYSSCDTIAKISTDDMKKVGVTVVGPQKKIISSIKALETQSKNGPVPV
The settings on record: at 1 µM.

In assay [9] the target is T4, Ephrin type-A receptor 3 (Homo sapiens). The settings on record: at 10 µM.
Assay [10] has as its target Ephrin type-A receptor 4 (Homo sapiens) (UniProt P54764). Conditions: at 1 µM.
Assay [11] shares this target. Conditions: at 10 µM.
The target of assay [12] is Ephrin type-A receptor 5 (Homo sapiens) (UniProt P54756). Conditions: at 1 µM.
The target is the same in assay [13]. The settings on record: at 10 µM.
Assay [14] deals with Ephrin type-A receptor 7 (Homo sapiens) (UniProt Q15375). Conditions: at 1 µM.
Assay [15] shares this target. The settings on record: at 10 µM.
Assay [16] addresses T5, Ephrin type-A receptor 8 (Homo sapiens) (UniProt P29322).
T5 sequence (whole entry): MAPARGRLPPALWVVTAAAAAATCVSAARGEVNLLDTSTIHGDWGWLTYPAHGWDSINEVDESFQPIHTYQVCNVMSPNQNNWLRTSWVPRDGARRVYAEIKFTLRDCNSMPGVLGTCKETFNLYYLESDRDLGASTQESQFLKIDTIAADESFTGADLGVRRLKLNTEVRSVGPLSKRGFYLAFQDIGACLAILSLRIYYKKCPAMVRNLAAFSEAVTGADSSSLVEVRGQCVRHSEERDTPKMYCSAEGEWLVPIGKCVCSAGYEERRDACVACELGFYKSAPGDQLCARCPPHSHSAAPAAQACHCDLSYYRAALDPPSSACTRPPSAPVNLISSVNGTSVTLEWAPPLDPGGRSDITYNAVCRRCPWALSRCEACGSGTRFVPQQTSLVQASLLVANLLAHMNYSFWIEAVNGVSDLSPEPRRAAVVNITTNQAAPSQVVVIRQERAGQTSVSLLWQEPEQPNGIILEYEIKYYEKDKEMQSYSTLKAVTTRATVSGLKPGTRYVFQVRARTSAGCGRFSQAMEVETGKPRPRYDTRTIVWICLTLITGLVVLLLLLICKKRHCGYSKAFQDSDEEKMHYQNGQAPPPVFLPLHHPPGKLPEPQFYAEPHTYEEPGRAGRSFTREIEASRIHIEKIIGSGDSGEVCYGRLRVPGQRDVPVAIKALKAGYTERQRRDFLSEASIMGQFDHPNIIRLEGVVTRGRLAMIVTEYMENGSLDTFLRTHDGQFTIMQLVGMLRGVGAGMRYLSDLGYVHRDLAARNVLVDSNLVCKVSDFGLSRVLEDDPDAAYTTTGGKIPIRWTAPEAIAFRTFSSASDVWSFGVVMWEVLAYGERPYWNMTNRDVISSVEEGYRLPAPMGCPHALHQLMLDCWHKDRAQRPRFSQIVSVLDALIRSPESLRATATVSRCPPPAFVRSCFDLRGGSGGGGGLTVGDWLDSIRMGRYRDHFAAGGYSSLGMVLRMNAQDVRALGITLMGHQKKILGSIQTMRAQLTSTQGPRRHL
Conditions: at 1 µM.

In assay [17] the target is T5, Ephrin type-A receptor 8 (Homo sapiens). Conditions: at 10 µM.
For assay [18], the target named is T6, Ephrin type-B receptor 1 (Homo sapiens) (UniProt P54762).
T6 sequence (whole entry): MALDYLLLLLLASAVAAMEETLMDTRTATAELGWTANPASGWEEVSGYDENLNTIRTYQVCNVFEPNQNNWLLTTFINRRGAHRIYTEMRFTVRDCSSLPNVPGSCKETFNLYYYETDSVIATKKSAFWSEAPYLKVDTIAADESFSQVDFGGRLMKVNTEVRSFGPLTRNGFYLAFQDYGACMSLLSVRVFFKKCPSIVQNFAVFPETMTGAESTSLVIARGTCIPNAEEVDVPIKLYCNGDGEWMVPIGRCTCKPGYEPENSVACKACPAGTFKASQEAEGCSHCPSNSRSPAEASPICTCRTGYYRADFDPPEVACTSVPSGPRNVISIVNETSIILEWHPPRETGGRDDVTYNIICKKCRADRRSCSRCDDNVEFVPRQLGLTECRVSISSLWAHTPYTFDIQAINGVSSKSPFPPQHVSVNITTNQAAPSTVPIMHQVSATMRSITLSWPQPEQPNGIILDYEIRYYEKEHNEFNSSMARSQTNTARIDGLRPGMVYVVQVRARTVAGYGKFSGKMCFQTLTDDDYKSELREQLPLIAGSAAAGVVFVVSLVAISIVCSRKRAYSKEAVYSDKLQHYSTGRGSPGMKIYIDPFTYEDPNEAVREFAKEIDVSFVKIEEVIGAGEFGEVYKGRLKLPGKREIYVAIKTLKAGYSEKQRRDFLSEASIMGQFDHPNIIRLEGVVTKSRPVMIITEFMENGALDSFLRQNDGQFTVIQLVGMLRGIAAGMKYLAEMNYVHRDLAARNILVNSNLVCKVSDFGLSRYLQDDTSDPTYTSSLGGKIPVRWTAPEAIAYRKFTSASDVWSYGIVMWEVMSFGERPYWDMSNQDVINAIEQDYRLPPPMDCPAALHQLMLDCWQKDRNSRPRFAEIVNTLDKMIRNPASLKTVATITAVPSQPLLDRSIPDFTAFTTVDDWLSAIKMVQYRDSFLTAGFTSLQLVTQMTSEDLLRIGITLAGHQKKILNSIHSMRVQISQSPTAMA
The settings on record: at 1 µM.

Assay [19] has as its target Epidermal growth factor receptor (Homo sapiens) (UniProt P00533). The settings on record: at 1 µM.
Assay [20] shares this target. The settings on record: at 10 µM.

Chain of Ephrin type-A receptor 4 (Homo sapiens) (P54764 whole entry): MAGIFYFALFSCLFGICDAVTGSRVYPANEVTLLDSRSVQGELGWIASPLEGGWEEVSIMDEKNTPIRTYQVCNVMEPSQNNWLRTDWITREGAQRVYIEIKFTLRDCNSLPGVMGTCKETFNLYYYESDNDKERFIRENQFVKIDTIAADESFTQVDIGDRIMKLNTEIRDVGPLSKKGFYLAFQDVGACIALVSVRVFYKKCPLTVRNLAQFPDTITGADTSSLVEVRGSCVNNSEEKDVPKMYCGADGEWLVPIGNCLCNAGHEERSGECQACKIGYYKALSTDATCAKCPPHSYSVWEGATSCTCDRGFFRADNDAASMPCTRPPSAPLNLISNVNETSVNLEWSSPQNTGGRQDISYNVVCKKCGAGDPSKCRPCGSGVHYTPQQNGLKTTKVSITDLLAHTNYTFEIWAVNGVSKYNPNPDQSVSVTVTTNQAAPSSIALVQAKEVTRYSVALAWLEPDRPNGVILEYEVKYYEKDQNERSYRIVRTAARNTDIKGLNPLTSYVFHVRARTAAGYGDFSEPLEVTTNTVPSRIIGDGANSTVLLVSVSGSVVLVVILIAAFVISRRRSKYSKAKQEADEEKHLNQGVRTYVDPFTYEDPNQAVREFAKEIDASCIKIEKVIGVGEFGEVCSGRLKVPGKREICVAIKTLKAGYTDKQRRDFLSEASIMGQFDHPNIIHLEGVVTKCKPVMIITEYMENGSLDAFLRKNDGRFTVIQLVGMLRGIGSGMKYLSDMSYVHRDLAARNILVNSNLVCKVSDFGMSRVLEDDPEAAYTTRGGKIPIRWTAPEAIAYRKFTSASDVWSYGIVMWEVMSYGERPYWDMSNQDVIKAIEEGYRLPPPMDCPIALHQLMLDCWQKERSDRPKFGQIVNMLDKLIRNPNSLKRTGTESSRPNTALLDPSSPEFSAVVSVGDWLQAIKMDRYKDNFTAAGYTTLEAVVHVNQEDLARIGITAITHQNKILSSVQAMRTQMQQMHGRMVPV
Chain of Ephrin type-A receptor 2 (Homo sapiens) (P29317 whole entry): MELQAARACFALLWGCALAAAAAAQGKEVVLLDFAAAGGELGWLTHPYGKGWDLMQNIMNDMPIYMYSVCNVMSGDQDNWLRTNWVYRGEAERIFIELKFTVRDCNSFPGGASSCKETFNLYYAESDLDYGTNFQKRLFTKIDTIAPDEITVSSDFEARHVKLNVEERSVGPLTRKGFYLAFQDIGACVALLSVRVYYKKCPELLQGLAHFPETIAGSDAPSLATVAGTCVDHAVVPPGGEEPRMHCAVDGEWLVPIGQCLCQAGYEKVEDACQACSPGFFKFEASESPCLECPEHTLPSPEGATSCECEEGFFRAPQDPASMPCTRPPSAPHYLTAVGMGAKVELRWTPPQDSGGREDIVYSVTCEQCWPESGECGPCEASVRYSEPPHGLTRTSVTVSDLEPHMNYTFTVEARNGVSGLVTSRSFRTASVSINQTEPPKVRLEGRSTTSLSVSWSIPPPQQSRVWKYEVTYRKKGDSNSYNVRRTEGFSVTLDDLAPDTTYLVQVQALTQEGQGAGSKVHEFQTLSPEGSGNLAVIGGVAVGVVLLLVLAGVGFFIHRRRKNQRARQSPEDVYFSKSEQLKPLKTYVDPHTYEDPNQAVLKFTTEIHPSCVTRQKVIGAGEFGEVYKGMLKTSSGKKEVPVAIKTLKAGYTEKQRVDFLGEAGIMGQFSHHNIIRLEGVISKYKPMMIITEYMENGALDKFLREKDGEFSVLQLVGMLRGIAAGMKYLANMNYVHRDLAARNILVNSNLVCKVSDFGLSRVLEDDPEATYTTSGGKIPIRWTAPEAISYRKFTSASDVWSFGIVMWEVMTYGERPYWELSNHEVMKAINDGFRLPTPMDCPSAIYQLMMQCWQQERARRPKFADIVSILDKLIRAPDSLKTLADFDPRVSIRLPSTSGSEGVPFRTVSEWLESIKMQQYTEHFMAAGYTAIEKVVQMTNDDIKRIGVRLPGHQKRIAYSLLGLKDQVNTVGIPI
Chain of Ephrin type-A receptor 7 (Homo sapiens) (Q15375 28-998 limits assumed): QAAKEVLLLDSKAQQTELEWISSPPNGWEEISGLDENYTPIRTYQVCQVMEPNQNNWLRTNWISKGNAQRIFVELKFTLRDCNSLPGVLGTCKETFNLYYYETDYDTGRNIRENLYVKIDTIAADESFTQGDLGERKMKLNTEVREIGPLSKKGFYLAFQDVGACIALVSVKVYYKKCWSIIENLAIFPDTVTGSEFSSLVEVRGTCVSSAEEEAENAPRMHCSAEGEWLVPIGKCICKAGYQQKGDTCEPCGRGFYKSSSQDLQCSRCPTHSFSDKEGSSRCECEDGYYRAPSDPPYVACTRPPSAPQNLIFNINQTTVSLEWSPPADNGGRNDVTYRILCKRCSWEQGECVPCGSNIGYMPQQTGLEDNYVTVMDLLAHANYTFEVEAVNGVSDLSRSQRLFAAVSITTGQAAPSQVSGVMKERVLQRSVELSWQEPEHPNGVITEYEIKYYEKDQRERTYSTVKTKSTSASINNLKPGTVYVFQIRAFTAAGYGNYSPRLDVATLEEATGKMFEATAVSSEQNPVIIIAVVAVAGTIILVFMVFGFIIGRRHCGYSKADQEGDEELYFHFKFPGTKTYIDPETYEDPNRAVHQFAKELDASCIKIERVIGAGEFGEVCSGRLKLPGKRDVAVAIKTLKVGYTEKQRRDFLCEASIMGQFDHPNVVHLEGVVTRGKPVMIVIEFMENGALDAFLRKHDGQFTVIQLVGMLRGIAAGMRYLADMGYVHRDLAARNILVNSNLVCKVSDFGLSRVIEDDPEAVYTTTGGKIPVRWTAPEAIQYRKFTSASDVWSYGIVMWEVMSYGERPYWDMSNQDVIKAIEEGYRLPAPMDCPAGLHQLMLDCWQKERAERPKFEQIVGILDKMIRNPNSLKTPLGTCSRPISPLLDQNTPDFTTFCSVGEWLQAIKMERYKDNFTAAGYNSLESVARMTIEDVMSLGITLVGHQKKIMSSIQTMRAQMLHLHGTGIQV
Chain of Ephrin type-A receptor 5 (Homo sapiens) (P54756 whole entry): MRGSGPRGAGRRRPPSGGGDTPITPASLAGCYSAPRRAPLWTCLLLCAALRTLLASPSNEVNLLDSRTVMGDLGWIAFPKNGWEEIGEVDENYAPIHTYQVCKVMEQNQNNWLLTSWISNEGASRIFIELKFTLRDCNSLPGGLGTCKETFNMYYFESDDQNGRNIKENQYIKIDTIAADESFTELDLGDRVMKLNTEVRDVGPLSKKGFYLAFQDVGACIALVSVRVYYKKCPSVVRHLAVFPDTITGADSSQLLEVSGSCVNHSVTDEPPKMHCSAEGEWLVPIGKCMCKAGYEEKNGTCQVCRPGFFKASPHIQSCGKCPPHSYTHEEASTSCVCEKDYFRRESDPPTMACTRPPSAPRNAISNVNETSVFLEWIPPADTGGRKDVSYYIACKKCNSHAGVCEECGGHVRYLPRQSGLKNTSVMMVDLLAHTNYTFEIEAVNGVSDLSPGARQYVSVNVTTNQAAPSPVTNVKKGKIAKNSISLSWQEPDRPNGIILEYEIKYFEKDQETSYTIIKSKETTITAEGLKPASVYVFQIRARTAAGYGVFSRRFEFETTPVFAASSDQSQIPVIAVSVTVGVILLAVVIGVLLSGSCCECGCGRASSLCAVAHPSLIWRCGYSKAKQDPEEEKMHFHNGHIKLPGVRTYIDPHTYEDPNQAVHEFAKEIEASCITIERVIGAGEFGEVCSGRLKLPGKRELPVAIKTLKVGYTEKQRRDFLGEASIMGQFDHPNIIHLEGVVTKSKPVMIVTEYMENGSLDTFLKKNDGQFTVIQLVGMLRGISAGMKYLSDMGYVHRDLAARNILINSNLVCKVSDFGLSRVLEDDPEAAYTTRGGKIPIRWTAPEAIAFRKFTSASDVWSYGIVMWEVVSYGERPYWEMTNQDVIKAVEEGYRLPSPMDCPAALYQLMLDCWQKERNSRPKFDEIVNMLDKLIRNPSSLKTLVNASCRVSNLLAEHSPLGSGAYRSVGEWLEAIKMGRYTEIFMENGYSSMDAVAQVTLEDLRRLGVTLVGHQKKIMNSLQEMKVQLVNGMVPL

By residual activity is commonly meant the signal under treatment as a percentage of the control signal. On to `COc1ccc(S(=O)(=O)N(CCO)c2ccccc2CN(C)C/C=C/c2ccc(Cl)cc2)cc1`, for which the residual activity in [1] was 87%; in assay [2] it was 100%; in assay [3], 91%; in [4] it was 97%; in assay [5] it was 76%; in [6], 96%. In addition, the residual activity amounted to 86% in [7]; 97% in assay [8]; 83% in assay [9]; 103% in [10]; 97% in [11]; 124% in assay [12]. For the same compound, the residual activity in assay [13] was determined as 112%; in assay [14], 96%; in assay [15], 96%; in [16] it was 98%; in assay [17], 88%; in assay [18], 103%.
As for `COc1cc2ncnc(Nc3ccc(Oc4ccccc4)cc3)c2cc1OC`, the residual activity is 124% in assay [1]; 99% in [2]; 95% in assay [3]; -1% in assay [19]; -2% in [20]; 98% in [4]. Also, the residual activity stood at 81% in [5]; 95% in assay [6]; 116% in [7]; 98% in assay [8]; 106% in assay [9]; 107% in assay [10]. For the same compound, the residual activity in assay [11] was 103%; in assay [12], 130%; in assay [13], 89%; in assay [14] it was 102%; in assay [15] it was 84%; in assay [16], 91%. For the same compound, the residual activity in [17] stood at 65%; in [18], 110%.
